Only a selection was taken, and hits are over-represented in it overall.
Cycloheximide cs: Cycloheximide Counterscreen for Small Molecule Inhibitors of Shiga Toxin; max response, %; 12% of 300,000 active; AID 2314, 2010; cell reporter, cycloheximide protein synthesis inhibition counterscreen; in the data active = max response mostly above about 13%, no sharp cut-off; inactive = mostly below about 14%; note: read at 38.3 µM for the half of the compounds with a filed dose
Shiga inhibitor: A qHTS for Small Molecule Inhibitors of Shiga Toxin. Vero cells, Shiga toxin protein synthesis inhibition reporter. inhibition, % at 38.7 µM. 9.2% of 290,000 active. AID 2315, 2010; in the data active = inhibition mostly above about 28%, no sharp cut-off; inactive = mostly below about 43%
TbPYK inhibitor: qHTS of Trypanosoma Brucei Inhibitors; Potency, µM (series often up to 76.8 µM), actives largely listed as inhibitors; pyruvate kinase (Trypanosoma brucei), Q57TT1; TbPYK enzyme, Kinase-Glo Plus ATP luminescence, 45 min; 0.12% of 410,000 active; note: nearly all actives have a fitted effect of over 50% in size
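Screened from lowest to highest concentration, compounds were pinned into TbPYK/substrate mixtures, and ADP (130 uM final) was added. Plates sat at room temperature for 45 min prior to Kinase-Glo Plus detection by luminescence.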
FBPA Giardia inh: qHTS Assay for Inhibitors of Fructose-1,6-bisphosphate Aldolase from Giardia Lamblia; 0.71% of 290,000 active; purified Giardia FBPA; AID 2451, 2010; Potency, µM (highest dose often 59.6 µM), actives largely listed as inhibitors; note: nearly all actives have a fitted effect of over 55% in size
Target sequence (A8B2U2 whole entry, looked up): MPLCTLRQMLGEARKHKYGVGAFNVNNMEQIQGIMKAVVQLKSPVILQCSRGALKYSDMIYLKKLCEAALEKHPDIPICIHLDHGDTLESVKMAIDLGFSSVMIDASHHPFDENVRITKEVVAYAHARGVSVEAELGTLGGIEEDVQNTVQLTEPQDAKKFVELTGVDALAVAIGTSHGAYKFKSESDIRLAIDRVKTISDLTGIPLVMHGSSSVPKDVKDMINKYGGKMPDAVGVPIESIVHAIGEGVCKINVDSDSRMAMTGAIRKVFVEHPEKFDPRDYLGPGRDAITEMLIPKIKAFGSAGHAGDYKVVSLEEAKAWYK
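Giardia FBPA (40 nM reagent) was preincubated 10 min at RT with compound (up to 57.5 uM final), then substrate plus GAPDH/TPI/NAD/arsenate coupling system with diaphorase/resazurin was added; resorufin fluorescence (525/598 nm) was read after 20 min.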
LmPK inhibitor: qHTS Assay for Inhibitors of Leishmania Mexicana Pyruvate Kinase (LmPK). Q27686. purified LmPK, Kinase-Glo ATP luminescence, 1 h. Potency, µM (titrated, usually from 57.5 µM), usual class: inhibitors. 0.37% of 290,000 active. AID 1721, 2009
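Screened at intermediate enzyme activity to detect both inhibitors and activators: LmPK at 0.1 nM, with a 0.5 nM enzyme column as activation reference. PEP 0.5 mM, ADP 0.1 mM; ATP detected by luminescence after 1 h.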
Sm TGR block: qHTS Assay for the Inhibitors of Schistosoma Mansoni Peroxiredoxins. purified TGR, DTNB reduction, TNB absorbance 405 nm. Potency, µM (highest dose often 114 µM), hits mostly inhibitors. 3% of 360,000 active. AID 485364, 2010; note: nearly all actives have a fitted effect of over 60% in size
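Kinetic colorimetric format: TGR-catalysed, NADPH-driven DTNB reduction monitored via TNB absorbance. Enzyme dispensed at 20 nM; compound exposure 15 min at room temperature before reaction start.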
A number is an active result; n = inactive; u = inconclusive; x = no result given. Unless noted, calls come from the whole dose curve; as a rule, active = well fitted curve in the direction sought with a large enough effect; inconclusive = small, poorly fitted or top-dose-only effect, or another doubt; inactive = no such curve, though single readings can be large; an effect the other way counts as inactive or inconclusive.

SMILES	Cycloheximide cs	Shiga inhibitor	TbPYK inhibitor	FBPA Giardia inh	LmPK inhibitor	Sm TGR block
CCN(CC)C(=O)C1CCN(C(=O)c2oc3ccc(C)cc3c2C)CC1	17.1	n	n	x	n	n
COc1cc(OC)c2c(c1Cl)O[C@@]1(C2=O)[C@H](C)CC(=O)C[C@@H]1OC	x	x	x	n	x	x
O=C(OCc1csc(-c2ccccc2)n1)c1ccc(O)cc1	37	116	n	n	n	n
Fc1ccc(Nc2c3c(nc4nncn24)CCC3)cc1	x	x	n	x	x	u
COc1ccc2nc(N3C(=O)C(O)=C(C(=O)c4ccco4)C3c3ccc(C)o3)sc2c1 (stereo unspecified)	x	x	n	x	x	31.6µM
O=C(O)CN1C(=O)/C(=C/C=C/c2ccccc2)SC1=S	n	n	n	n	n	n
O=C1Nc2ccc(Br)cc2/C1=N\N=C\C1=C(N2CCOCC2)C(=C/c2ccccc2)/CC1	x	x	n	x	x	x
c1ccc(-n2cnnn2)cc1	x	x	n	x	x	x
Cc1ccc(/C=C2/C(=O)N(c3ccccc3)C(=S)N2C)o1	n	n	u	n	n	22.4µM
Cn1cnnc1SCC(=O)Nc1ccc2c(c1)CCC2	15	35	n	n	n	n
CN(C)/C=C(\C#N)C(=O)Nc1ccccc1	31.7	57.1	n	n	n	n
COc1ccc(Br)cc1/C=c1\sc2nc(-c3ccco3)nn2c1=O	n	n	n	n	n	13µM
NS(=O)(=O)c1ccc(CCNC(=O)C2CCCN2S(=O)(=O)c2cccc3nsnc23)cc1 (stereo unspecified)	n	n	n	x	n	n
CC(C)C[C@@H](CC(=O)N[C@@H](CCC(=O)O)CC(=O)O)NC(=O)[C@@H]1CNCC[C@H]1NC(=O)C[C@H](CCCN)NC(=O)C[C@H](Cc1c[nH]c2ccccc12)NC(=O)[C@@H]1CNCC[C@H]1N	x	x	x	n	x	x
COc1cccc(NC(=O)CN(C)CC(=O)Nc2cccc(C(F)(F)F)c2)c1	n	n	n	n	n	n
COc1ccc(-c2nc(C)c(CCNC(=O)C(=O)Nc3ccccc3C#N)s2)cc1OC	x	x	n	x	x	n
COc1ccc(Cl)cc1NC(=O)c1cnccn1	13.4	n	n	n	n	n
CCCCC/C=C/C/C=C/CCCCCCCC(=O)NC(C)c1ccccc1 (stereo unspecified)	x	x	n	x	x	x
Cc1ccc(-c2nc3ccccc3s2)cc1NC(=S)NC(=O)c1ccccc1	34	187	n	x	n	n
Cc1cccc(N2CCN(c3ncnc4c3nc3n4CCCCC3)CC2C)c1 (stereo unspecified)	x	x	n	x	x	n
COc1cccc([C@@H]2Oc3ccc(OC)cc3C(=O)[C@H]2OC(=O)NC2CCCC2)c1	x	x	x	n	x	x
Cc1ccc(-c2cc(-c3ccc(C)cc3)[n+](-c3ccccc3)c(-c3ccc(C)cc3)c2)cc1	x	x	n	x	x	n
Nc1ccccc1NC(=O)c1ccc(CNC(=O)OCc2cccnc2)cc1	n	n	x	n	x	x
CN(Cc1cc(Cl)cc(Cl)c1)[C@H]1C[C@H]2c3[nH]c4ccccc4c3CCN2C(=O)[C@H]1CO	x	x	n	x	x	x
O=C1NCCN(Cc2ccc(Cl)c(F)c2)C1CC(=O)N1CCc2ccccc2C1 (stereo unspecified)	n	n	n	n	n	20µM
SMILES	Cycloheximide cs	Shiga inhibitor	TbPYK inhibitor	FBPA Giardia inh	LmPK inhibitor	Sm TGR block
CC(/C=N/NC(=O)Cc1cccn1C)=C\c1ccccc1	20	74	n	n	n	u
Cc1ccc(C)c(CN2C(=O)c3ccccc3S(=O)(=O)c3ccc(C(=O)N4CCOCC4)cc32)c1	x	x	n	x	x	n
Cc1ccc2c(=O)c(C(=O)c3cccc(Cl)c3)cn(CC(=O)Nc3ccccc3C(F)(F)F)c2n1	x	x	n	x	x	n
O=C(Cn1nc(-c2ccc(Cl)cc2)ccc1=O)NCCc1ccccc1	x	x	n	x	x	n
O=C(NCC1CCCO1)c1ccccc1-c1nc(-c2ccccc2F)no1 (stereo unspecified)	n	n	n	n	n	n
COc1ccc2c(c1)[nH]c1c(=O)n(/N=C/c3ccc(OC)c(CN4CCCCC4)c3)cnc12	n	n	n	n	n	n
C/C(=N\Nc1ccccc1C(=O)O)c1ccncc1	18.3	42.9	n	n	n	n
Cn1c(=O)c2c(nc(N3CCCCCC3)n2CC(O)COc2ccccc2)n(C)c1=O (stereo unspecified)	n	n	n	n	n	n
COc1ccc(-c2noc(CSc3nnc(Cc4ccccc4)n3-c3ccccc3)n2)cc1OC	x	x	n	x	x	n
Cc1cnc(CNc2cc(-c3ccccc3CN(C)C)ncn2)cn1	x	x	x	n	x	x
CCCCn1c(O)c(/C=C/C=C/C=Nc2ccccc2)sc1=S	n	n	n	u	n	20µM
CN1CCCC1CCNc1ccc2c(=O)c3ccccc3oc2c1 (stereo unspecified)	40.9	n	n	n	n	n
CC(C)NC(=O)CCCN1C(=O)c2ccccc2Sc2ncccc21	n	n	n	n	n	79µM
O=C(CCCn1c(=O)oc2ccccc21)N1CCc2ccccc2C1	26.6	37.9	n	n	n	n
Clc1ccc2[nH]c3c(NCC4CCCO4)ncnc3c2c1 (stereo unspecified)	23	n	x	n	n	n
CC(=O)Nc1ccc(/C=N/NC(=O)c2cc(-c3ccco3)nc3ccccc23)cc1	n	n	n	n	n	14.1µM
Cc1nnc(NC(=O)c2ccc(S(=O)(=O)C(F)F)cc2)s1	27	n	n	n	n	n
Cn1c(/C=N/NC(=O)c2ccccc2Br)nc2ccccc21	15	n	n	n	n	n
COc1ccc(S(=O)(=O)c2c(O)c(C)cc(NS(=O)(=O)c3ccc(Cl)cc3)c2C(C)C)cc1	x	x	n	x	x	n
Nc1nc(Nc2ccccc2)nc(N2CCCC2)c1[N+](=O)[O-]	39	58	n	n	n	n
CSCC(=O)NC1CCCc2c1cnn2-c1ccc(C)c(C)c1 (stereo unspecified)	n	58	n	n	n	n
CCCCCCn1c(=O)n2n(c1=O)C[C@]1(OC(=O)NCc3ccccc3)CN(S(=O)(=O)c3ccc(C)cc3)C[C@]1(O)C2	x	x	n	x	x	x
C/C(=N/NS(=O)(=O)c1cccc([N+](=O)[O-])c1)c1c[nH]c2ccccc12	n	n	n	x	n	45µM
N#CCC(=O)N/N=C/c1ccc(N2N=C(c3ccccc3)CC2c2ccccc2)cc1 (stereo unspecified)	10	n	n	n	n	n
O=C1CCC(=O)N1CCSC(=S)N1CCSCC1	14	60	n	n	n	n
SMILES	Cycloheximide cs	Shiga inhibitor	TbPYK inhibitor	FBPA Giardia inh	LmPK inhibitor	Sm TGR block
Clc1ccc(-c2noc(CN3CCCC3)n2)cc1	37	65	n	n	n	n
CCn1c2ccccc2c2cc(N)ccc21	n	n	n	n	n	n
Cc1ccc(C(=O)Nc2ccc3ncccc3c2)cc1	13.8	n	n	n	n	n
COC(=O)c1ccc(NC(=O)c2nn(C)c3c2COc2ccccc2-3)cc1	x	x	n	x	x	u
CCCc1nc2ccccc2c(=O)n1/N=C/c1ccc(O)cc1O	n	n	n	u	n	n
C=C(CC1([C@@H](NP(=O)(c2ccccc2)c2ccccc2)[C@H]2C[C@@H]2CCCC)CC1)c1cccc(OC)c1	x	x	x	n	x	x
Cc1ccccc1-n1cnc2cc(NCc3cccs3)ccc21	n	n	n	n	n	n
CCOCCCNC(=O)c1cc2c(=O)[nH]c3ccccc3c2n1C	x	x	n	x	x	n
COc1ccc(N=Cc2nc(-c3ccccc3)oc2OC(C)=O)cc1	n	n	n	n	n	u
